In the supplement of paper PMC10849652:
About 7,900 targets were measured; listed, in parts, are those with a hit and a random draw of the rest. About 0.6% of all pairs of compound and target were hits. Values without a mark were called inactive.

Assays:
Experiment in all cases: log2 fold change, soluble protein after heating vs DMSO (PISA); higher = thermal stabilisation; K562 cells, 10 uM, 30 min; active = over 0.2 and 3.5 SD of the protein, either way, in both replicates (recomputed)
erlotinib = compound: C#Cc1cccc(Nc2ncnc3cc(OCCOC)c(OCCOC)cc23)c1 [erlotinib]
Method in brief: (§1)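 Aliquots of K562 cells (2×10^6 cells/mL) treated with 10 μM compound for 30 min were heated for 3 min over 48°C-58°C. After pooling and extraction in PBS with 0.5% NP-40 at 4°C, soluble protein from a 21,000xg, 90 min spin was quantified by TMTpro 16plex LC-MS/MS with channel sums equalised. Thermal stability is expressed against control samples, from duplicates, as a log2 fold change.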

[1] = compound: C/C(=N\NC(=O)C1=CC(=CC=C1)S(=O)(=O)N2CCOCC2)/C3=C(C=CC(=C3)Cl)O
Method in brief: as §1

[2] = compound: C1=CC(=C(C=C1Cl)C2=NC3=NC=CN=C3C(=N2)NC4=CC=NC=C4)F
Method in brief: as §1

[3] = compound: C1=CC(=CC=C1C2=NC3=C(N2)C=C(C=C3)C(=O)N)OC4=CC=C(C=C4)Cl
Method in brief: as §1

[4] = compound: C1=CC2=C(C=CC(=C2)/C=C\3/C(=O)NC(=NCC4=CC=CS4)S3)N=C1
Method in brief: as §1

[5] = compound: C1=CC2=NC=CN=C2C=C1/C=C/3\C(=O)NC(=O)S3
Method in brief: as §1

[6] = compound: C1=CC=C(C=C1)C2=NC(=C(N2)C3=CC=NC=C3)C4=CC(=C(C=C4)Cl)O
Method in brief: as §1

[7] = compound: C1=CC=C2C(=C1)C3=NNC4=CC=CC(=C43)C2=O
Method in brief: as §1

[8] = compound: C1CCN(C1)C(=O)NC2=CC=CC(=C2)NC3=NC=C(C(=N3)NCCC4=CN=CN4)Br
Method in brief: as §1

[9] = compound: C1CN(CCC1(CC2=CC=C(C=C2)Cl)N)C3=NC=NC4=C3C=CN4
Method in brief: as §1

IRAK-1-4 Inhibitor I = compound: C1COCCN1CCN2C3=CC=CC=C3N=C2NC(=O)C4=CC(=CC=C4)[N+](=O)[O-] [IRAK-1-4 Inhibitor I]
Method in brief: as §1

ibrutinib = compound: C=CC(=O)N1CCC[C@@H](n2nc(-c3ccc(Oc4ccccc4)cc3)c3c(N)ncnc32)C1 [ibrutinib]
Method in brief: as §1

[10] = compound: CC(=O)c1cnc2ccc(-c3cc(Cl)c(O)c(Cl)c3)nc2c1N[C@H]1CC[C@H](CN(C)C)CC1
Method in brief: as §1

ralimetinib = compound: CC(C)(C)Cn1c(N)nc2ccc(-c3[nH]c(C(C)(C)C)nc3-c3ccc(F)cc3)nc21 [ralimetinib]
Method in brief: as §1

[11] = compound: CC(C)(O)CC(=O)NCCn1ccc2ncnc(Nc3ccc(Oc4cccc(C(F)(F)F)c4)c(Cl)c3)c21
Method in brief: as §1

[12] = compound: CC(C)C1=C2N=C(C=C(N2N=C1)NCC3=CC=CC=C3)NCCCCCCN
Method in brief: as §1

[13] = compound: CC(C)C[C@@H](C=O)NC(=O)[C@H](CC(C)C)NC(=O)[C@H](CC(C)C)NC(=O)OCc1ccccc1
Method in brief: as §1

pinometostat = compound: CC(C)N(C[C@H]1O[C@@H](n2cnc3c(N)ncnc32)[C@H](O)[C@@H]1O)[C@H]1C[C@@H](CCc2nc3cc(C(C)(C)C)ccc3[nH]2)C1 [pinometostat]
Method in brief: as §1

[14] = compound: CC1=C(C(CC(=O)N1)C2=CC=C(C=C2)C(F)(F)F)C(=O)NC3=C(C=C4C(=C3)C=NN4)F
Method in brief: as §1

[15] = compound: CC1=C(C2=C(C=C1)C(=O)C3=CC=CC=C3N2CCCN)C
Method in brief: as §1

Sequence of UniProt Q9UH99 (Q9UH99 whole entry, looked up): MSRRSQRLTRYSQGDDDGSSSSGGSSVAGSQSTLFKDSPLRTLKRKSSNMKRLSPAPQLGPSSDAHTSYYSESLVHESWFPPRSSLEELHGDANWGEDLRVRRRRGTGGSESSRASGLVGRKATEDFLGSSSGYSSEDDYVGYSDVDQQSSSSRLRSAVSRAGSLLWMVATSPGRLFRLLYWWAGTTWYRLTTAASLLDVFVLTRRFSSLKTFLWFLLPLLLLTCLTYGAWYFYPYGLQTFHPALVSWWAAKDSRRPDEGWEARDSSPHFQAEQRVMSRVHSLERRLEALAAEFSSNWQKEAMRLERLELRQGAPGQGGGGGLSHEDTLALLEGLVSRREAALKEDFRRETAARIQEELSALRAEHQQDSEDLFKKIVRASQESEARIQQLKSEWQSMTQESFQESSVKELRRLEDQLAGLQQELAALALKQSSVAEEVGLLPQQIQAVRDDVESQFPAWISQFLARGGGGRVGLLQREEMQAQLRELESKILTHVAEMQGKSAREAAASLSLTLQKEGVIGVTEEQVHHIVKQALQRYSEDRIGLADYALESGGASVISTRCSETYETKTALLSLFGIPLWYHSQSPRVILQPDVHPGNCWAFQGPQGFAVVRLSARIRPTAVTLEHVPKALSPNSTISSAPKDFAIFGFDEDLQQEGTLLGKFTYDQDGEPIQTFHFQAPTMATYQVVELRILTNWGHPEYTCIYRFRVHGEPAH
Sequence of UniProt P35610 (P35610 whole entry, looked up): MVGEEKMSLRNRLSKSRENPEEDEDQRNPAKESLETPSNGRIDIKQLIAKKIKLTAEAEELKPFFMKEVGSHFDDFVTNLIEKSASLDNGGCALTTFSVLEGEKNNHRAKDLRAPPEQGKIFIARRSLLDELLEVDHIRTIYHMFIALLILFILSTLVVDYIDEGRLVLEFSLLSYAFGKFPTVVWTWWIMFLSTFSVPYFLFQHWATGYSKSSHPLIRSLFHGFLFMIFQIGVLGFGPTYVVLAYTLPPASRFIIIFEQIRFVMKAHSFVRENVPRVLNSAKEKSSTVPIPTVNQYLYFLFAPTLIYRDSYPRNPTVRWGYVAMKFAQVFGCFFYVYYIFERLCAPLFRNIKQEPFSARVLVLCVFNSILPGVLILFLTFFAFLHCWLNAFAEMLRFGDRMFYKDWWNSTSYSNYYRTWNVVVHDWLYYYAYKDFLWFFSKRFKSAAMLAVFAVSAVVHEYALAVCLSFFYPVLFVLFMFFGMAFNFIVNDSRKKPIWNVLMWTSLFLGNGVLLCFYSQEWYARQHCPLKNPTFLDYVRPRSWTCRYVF
Sequence of UniProt Q9UP52 (Q9UP52 whole entry, looked up): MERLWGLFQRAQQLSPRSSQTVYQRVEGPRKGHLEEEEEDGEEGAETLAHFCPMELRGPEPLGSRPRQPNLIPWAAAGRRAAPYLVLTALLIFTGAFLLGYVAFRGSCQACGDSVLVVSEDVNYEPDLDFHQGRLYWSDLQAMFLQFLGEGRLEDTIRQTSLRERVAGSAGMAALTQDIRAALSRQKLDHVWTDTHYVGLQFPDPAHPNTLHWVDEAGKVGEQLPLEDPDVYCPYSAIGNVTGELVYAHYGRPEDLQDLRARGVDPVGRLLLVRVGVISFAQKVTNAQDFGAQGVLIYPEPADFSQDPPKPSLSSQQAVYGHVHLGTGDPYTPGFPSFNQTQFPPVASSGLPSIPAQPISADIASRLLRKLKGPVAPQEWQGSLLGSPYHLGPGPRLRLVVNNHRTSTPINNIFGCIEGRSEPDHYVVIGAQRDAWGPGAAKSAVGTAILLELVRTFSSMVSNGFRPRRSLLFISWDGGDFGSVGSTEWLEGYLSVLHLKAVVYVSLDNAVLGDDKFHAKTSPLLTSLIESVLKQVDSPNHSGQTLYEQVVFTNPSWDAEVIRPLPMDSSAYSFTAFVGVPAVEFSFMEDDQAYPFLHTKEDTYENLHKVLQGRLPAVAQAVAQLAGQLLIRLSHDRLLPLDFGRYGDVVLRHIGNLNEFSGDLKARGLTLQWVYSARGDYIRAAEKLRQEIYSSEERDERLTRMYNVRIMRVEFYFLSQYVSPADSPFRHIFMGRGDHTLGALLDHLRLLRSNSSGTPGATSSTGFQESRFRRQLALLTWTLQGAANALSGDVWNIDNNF
Sequence of UniProt P12235 (P12235 whole entry, looked up): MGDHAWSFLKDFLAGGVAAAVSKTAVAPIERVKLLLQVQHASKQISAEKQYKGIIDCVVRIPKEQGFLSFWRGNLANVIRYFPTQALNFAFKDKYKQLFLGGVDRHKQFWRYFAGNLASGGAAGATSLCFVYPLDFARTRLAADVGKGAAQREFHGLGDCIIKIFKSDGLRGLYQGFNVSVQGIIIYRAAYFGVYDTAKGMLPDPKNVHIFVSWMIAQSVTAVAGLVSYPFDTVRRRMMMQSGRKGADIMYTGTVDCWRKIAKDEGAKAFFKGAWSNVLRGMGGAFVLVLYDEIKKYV
Sequence of UniProt Q8NBW4 (Q8NBW4 whole entry, looked up): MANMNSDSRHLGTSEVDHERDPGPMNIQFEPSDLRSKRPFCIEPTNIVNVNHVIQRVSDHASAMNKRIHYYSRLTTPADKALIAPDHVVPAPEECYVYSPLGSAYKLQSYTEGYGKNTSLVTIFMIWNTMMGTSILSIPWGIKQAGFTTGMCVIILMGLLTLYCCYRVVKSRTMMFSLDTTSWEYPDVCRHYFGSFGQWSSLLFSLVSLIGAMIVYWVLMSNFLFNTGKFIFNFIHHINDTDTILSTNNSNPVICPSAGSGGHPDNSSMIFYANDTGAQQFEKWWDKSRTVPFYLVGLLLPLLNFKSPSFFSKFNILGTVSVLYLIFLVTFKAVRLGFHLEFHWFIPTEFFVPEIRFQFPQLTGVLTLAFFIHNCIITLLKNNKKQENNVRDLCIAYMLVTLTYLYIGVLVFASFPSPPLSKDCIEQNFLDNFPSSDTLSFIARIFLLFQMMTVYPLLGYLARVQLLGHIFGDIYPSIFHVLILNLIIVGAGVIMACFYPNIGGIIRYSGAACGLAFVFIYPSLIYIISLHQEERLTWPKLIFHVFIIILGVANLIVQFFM
Sequence of UniProt O15198 (O15198 whole entry, looked up): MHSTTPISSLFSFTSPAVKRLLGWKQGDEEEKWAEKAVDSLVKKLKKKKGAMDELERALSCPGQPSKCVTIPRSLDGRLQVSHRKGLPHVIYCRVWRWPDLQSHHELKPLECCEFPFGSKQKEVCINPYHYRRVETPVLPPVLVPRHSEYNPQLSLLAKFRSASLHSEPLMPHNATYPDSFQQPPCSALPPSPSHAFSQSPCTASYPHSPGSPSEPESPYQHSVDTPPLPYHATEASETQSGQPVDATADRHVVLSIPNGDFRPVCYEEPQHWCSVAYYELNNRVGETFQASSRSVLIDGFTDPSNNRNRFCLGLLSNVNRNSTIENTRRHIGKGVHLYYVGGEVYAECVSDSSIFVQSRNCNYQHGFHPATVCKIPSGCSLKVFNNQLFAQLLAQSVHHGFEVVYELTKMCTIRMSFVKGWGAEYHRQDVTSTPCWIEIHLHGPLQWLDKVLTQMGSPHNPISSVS
Sequence of UniProt O95772 (O95772 whole entry, looked up): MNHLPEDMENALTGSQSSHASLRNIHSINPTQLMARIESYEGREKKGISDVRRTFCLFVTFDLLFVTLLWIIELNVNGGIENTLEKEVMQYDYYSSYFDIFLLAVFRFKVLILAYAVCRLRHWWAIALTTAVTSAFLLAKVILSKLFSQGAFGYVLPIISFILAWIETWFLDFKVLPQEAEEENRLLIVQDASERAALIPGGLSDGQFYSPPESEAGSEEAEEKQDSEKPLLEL
Sequence of UniProt Q9Y5X1 (Q9Y5X1 whole entry, looked up): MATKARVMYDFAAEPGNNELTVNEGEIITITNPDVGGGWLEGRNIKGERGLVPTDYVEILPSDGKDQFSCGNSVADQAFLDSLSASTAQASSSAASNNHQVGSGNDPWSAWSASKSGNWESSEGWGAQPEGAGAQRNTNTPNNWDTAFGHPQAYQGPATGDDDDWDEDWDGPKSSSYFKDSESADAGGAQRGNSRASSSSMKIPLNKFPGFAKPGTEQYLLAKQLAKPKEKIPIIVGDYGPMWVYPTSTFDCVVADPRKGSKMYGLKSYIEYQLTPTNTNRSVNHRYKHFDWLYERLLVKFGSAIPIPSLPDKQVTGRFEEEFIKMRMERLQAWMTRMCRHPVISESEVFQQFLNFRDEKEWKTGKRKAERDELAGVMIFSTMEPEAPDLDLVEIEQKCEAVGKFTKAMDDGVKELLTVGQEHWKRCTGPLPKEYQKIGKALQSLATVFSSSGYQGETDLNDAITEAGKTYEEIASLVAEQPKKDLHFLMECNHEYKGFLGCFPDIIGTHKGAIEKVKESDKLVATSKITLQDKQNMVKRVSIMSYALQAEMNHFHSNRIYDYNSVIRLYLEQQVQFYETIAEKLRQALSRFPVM
Sequence of UniProt Q01085 (Q01085 whole entry, looked up): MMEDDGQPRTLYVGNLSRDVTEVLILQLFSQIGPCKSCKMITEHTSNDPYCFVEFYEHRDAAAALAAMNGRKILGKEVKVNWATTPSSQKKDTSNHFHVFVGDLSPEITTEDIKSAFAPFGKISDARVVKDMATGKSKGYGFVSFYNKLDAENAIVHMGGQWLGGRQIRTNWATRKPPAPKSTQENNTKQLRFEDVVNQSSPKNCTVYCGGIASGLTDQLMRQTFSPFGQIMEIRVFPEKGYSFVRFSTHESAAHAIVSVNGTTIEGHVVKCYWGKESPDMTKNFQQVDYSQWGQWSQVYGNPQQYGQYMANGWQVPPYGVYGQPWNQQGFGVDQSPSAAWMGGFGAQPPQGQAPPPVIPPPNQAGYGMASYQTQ

| Target | log2 fold change (erlotinib) | log2 fold change [1] | log2 fold change [2] | log2 fold change [3] | log2 fold change [4] | log2 fold change [5] | log2 fold change [6] | log2 fold change [7] | log2 fold change [8] | log2 fold change [9] | log2 fold change (IRAK-1-4 Inhibitor I) | log2 fold change (ibrutinib) | log2 fold change [10] | log2 fold change (ralimetinib) | log2 fold change [11] | log2 fold change [12] | log2 fold change [13] | log2 fold change (pinometostat) | log2 fold change [14] | log2 fold change [15] |
| --- | --- | --- | --- | --- | --- | --- | --- | --- | --- | --- | --- | --- | --- | --- | --- | --- | --- | --- | --- | --- |
| TARS2 (UniProt Q9BW92) | 0.042 | -0.721 (active) | 0.021 | 0.003 | 0.086 | 0.038 | -0.03 | 0.003 | 0.001 | -0.058 | -0.076 | -0.043 | 0.009 | -0.029 | -0.078 | -0.219 (active) | 0.069 | -0.022 | 0.036 | 0.054 |
| SMAD9 (UniProt O15198) | -0.001 | 0.086 | 0.101 | -0.055 | 0 | -0.012 | -0.111 | -0.098 | 0.113 | -0.076 | -0.033 | 0.007 | -0.092 | -0.087 | -0.022 | 0.005 | 0.06 | 0.024 | 0.039 | 0.017 |
| SSRP1 (UniProt Q08945) | -0.018 | 0.143 | 0.005 | 0.014 | 0.029 | 0.022 | -0.016 | -0.029 | -0.052 | 0.009 | -0.044 | -0.037 | -0.138 | -0.022 | -0.008 | -0.119 | 0 | -0.036 | -0.02 | -0.554 (active) |
| TIAL1 isoform 2 (UniProt Q01085) | 0.013 | -0.004 | 0.002 | 0 | 0.02 | 0.008 | -0.026 | 0.018 | 0.032 | -0.004 | 0.044 | 0.011 | -0.035 | -0.05 | 0.001 | 0.106 | 0.019 | -0.039 | -0.02 | 0.238 (active) |
| SPG11 (UniProt Q96JI7) | 0.586 | 0.148 | -0.089 | -0.084 | 0.128 | -0.108 | -0.275 | -0.073 | 0.405 | -0.002 | -0.027 | 0.128 | -0.065 | -0.151 | 0.103 | 0.051 | 0.405 | 0.035 | 0.03 | 0.097 |
| SOAT1 (UniProt P35610) | 0.174 | 0.099 | -0.034 | -0.063 | 0.141 | 0.063 | 0.074 | -0.038 | 0.001 | 0.026 | 0.1 | -0.008 | -0.031 | 0.031 | -0.04 | -0.014 | 0.303 | -0.017 | -0.041 | 0.053 |
| SLC38A9 (UniProt Q8NBW4) | 0.008 | -0.023 | -0.018 | 0.02 | 0.046 | 0.063 | -0.071 | -0.011 | -0.042 | 0.055 | -0.028 | -0.005 | -0.019 | 0 | 0.089 | -0.368 (active) | 0.049 | -0.023 | 0.023 | -0.1 |
| SP100 isoform 4 (UniProt P23497) | 0.011 | 0.044 | 0.037 | 0.022 | -0.071 | 0.063 | 0.033 | -0.05 | -0.001 | 0.035 | 0.006 | -0.012 | 0.074 | 0.019 | 0.011 | -0.015 | -0.07 | -0.035 | 0.029 | -0.1 |
| SMPD4 isoform 4 (UniProt Q9NXE4) | 0.073 | 0.064 | -0.034 | 0.005 | 0.098 | 0.158 | -0.021 | -0.076 | 0.023 | -0.011 | -0.034 | -0.044 | 0.12 | -0.072 | -0.095 | -0.279 (active) | 0.005 | -0.002 | -0.019 | 0.038 |
| SLC6A6 (UniProt P31641) | 0.001 | 0.013 | 0.123 | -0.005 | 0.003 | 0.055 | 0.007 | -0.054 | 0.087 | 0.083 | -0.025 | 0.036 | -0.045 | -0.186 | -0.033 | 0.107 | 0.101 | -0.071 | -0.025 | -0.181 |
| SNX9 (UniProt Q9Y5X1) | -0.005 | 0.047 | -0.004 | -0.024 | 0.004 | 0.014 | -0.006 | -0.011 | -0.01 | 0.028 | -0.011 | 0.025 | -0.043 | 0.005 | 0.002 | 0.014 | 0.029 | 0.04 | 0.024 | 0.02 |
| STARD3NL (UniProt O95772) | 0.004 | -0.107 | -0.004 | -0.003 | 0.169 | 0.048 | 0.11 | 0.103 | -0.013 | 0.015 | 0.014 | -0.023 | -0.216 | 0.038 | -0.014 | -0.432 (active) | -0.036 | 0.013 | 0.007 | 0.062 |
| SLC25A4 (UniProt P12235) | 0.007 | -0.016 | 0.035 | -0.009 | -0.004 | 0.042 | 0.045 | -0.076 | -0.019 | 0.021 | 0.032 | 0.068 | 0.016 | -0.007 | 0.009 | 0.089 | 0.004 | -0.02 | -0.031 | -0.013 |
| TFR2 (UniProt Q9UP52) | 0.009 | -0.019 | -0.012 | -0.015 | 0.018 | 0.016 | -0.039 | -0.023 | 0.03 | 0.018 | 0.018 | 0.008 | -0.011 | -0.018 | 0.037 | -0.146 | 0.02 | 0.02 | 0.02 | -0.128 |
| SUN2 (UniProt Q9UH99) | -0.067 | 0.023 | -0.031 | -0.004 | -0.012 | 0.02 | 0.005 | -0.087 | -0.038 | -0.017 | -0.04 | 0.056 | -0.044 | 0.072 | -0.119 | -0.211 (active) | 0.041 | 0.027 | 0.043 | -0.117 |
| SYNE1 (UniProt Q8NF91) | 0.155 | -0.499 (active) | 0.07 | -0.132 | 0.132 | -0.02 | 0.058 | 0 | -0.038 | 0.172 | 0.062 | -0.015 | -0.398 | 0.127 | -0.212 | 0.097 | 0.064 | 0.002 | -0.031 | 0.075 |
